Test results published in PubChem BioAssay (EPA / NIEHS).
Records with an inconclusive call do not appear. Active and inactive are the calls of the source. How the source made its calls: active means hit-call score of the fitted dose curve at least 0.9, where 1 is the maximum; inconclusive means response in the unintended direction; inactive means score below 0.9.

read-out: xenobiotic metabolism (CYP2C9), CYP2C9 (gene 1559); assay: CLD_CYP2C9_6hr: CellzDirect (CLD) Gene Expression Assay for xenobiotic metabolism (CYP2C9) at 6 hours (AID 2283664)
Description: CLD_6hr is a cell-based, multiplexed-readout assay that uses hepatocyte, a human liver primary cell, with measurements taken at 6 hours after chemical dosing in a 96-well plate.CLD_CYP2C9_6hr is one of 16 assay component(s) measured or calculated from the CLD_6hr assay. It is designed to make measurements of mRNA induction, a form of inducible reporter, as detected with chemiluminescence signals by Quantitative Nuclease Protection Assay (qNPA) technology.Data from the assay component CLD_CYP2C9_6hr was analyzed at the endpoint, CLD_CYP2C9_6hr, in the positive analysis fitting direction relative to DMSO as the negative control and baseline of activity. Using a type of inducible reporter, gain-of-signal activity can be used to understand changes in the reporter gene as they relate to the gene CYP2C9. Furthermore, this assay endpoint can be referred to as a primary readout. To generalize the intended target to other relatable targets, this assay endpoint is annotated to the cyp intended target family, where subfamily is xenobiotic metabolism.
Human hepatocyte cultures were treated daily for two consecutive days with fresh dosing solutions containing appropriate concentrations of the 320 ToxCast chemicals (chemical identities were blinded to CellzDirect and other ToxCast collaborators), vehicle control (0.2% DMSO), and positive control inducers as summarized in Table 1. Due to the large number of treatment groups and chemicals examined, the ToxCast chemicals were divided into two groups (spanning two independent cultures of hepatocytes from separate donor preparations (Hu778: ToxCast plates 1 and 2; Hu776: ToxCast plates 3 and 4). Each preparation of human hepatocyte cultures was treated with respective vehicle control, medium only control, set of six positive controls/reference chemicals for the five hepatic receptor pathways, and a subset of eight of the ToxCast chemicals (indoxacarb, pyrithiobac-sodium, norflurazon, cyhalofop-butyl, methomyl, thiram, acetochlor, and propiconazole). These replicate data, coupled with internal replicates designed within the blinded ToxCast chemical library, provided additional data to evaluate interindividual differences between hepatocyte preparations and their potential impact on chemical profiles.Cell morphology and integrity were evaluated using phase-contrast microscopy as an indicator of hepatocyte cell health (Tyson & Green, 1987). Cultures for each treatment group (i.e., media, vehicle [0.2% DMSO], positive control inducers [multiple concentrations], and the ToxCast chemicals [multiple concentrations]) were observed and cell morphology was assessed relative to vehicle control cultures at each harvest time point (0, 6, 24, or 48 h). […] Images were evaluated at the conclusion of the study to assess changes in cell integrity and account for the effects of chemical exposure on uncharacteristic changes in concentration-dependent gene expression profiles. The results from these determinations of apparent cytotoxicity were annotated (yes/no) alongside the corresponding qNPA data for reference.At the conclusion of each treatment period, hepatocyte cultures (96-well) were washed with 1 volume of HBSS, lysed by addition of 25 ul ArrayPlate lysis buffer (HTG, Tucson, AZ), and 70 ul/well of Denaturation Oil, denatured by incubation at 95C for 10 min, and frozen at approximately -70C until analysis by nuclease protection assay (qNPA) (Roberts et al., 2007). For qNPA analysis, cell lysates were thawed at 50C for approximately 30 min, qNPA probes were added, and samples were incubated at 95C for 10 min to begin the detection process by denaturing the target RNA, dissociating the duplexes and secondary structure hybridization. At the conclusion of the hybridization period, S1 nuclease reagent was added to each sample to digest all nonprotected nucleotides at 50C for 60-90 min. […]

Structure (SMILES)	outcome	AC50
CCOC(=O)C(C)Oc1ccc(Oc2cnc3cc(Cl)ccc3n2)cc1 (stereo not drawn)	inactive	–
CCCOC(=O)NCCCN(C)C	inactive	–
COCCO	inactive	–
COC(=O)CSc1cc(N=c2sc(=O)n3n2CCCC3)c(F)cc1Cl	inactive	–
CCC(O)=C1C(=O)CC(C(=O)O)CC1=O (stereo not drawn)	inactive	–
COc1nc(C)nc(NC(=O)NS(=O)(=O)c2ccccc2OCCCl)n1	inactive	–
CCCCCOC(=O)COc1cc(N2C(=O)C3=C(CCCC3)C2=O)c(F)cc1Cl	inactive	–
S=C(S)NCCNC(=S)S.[Mn+2].[S-]C([S-])=NCCN=C([S-])[S-].[Zn+2]	inactive	–
CCCCC(CC)CN1C(=O)C2C3C=CC(C3)C2C1=O (stereo not drawn)	inactive	–
CC1(C)C(C=C(Cl)Cl)C1C(=O)OCc1cccc(Oc2ccccc2)c1 (stereo not drawn)	inactive	–
C#CCOC(=O)[C@@H](C)Oc1ccc(Oc2ncc(Cl)cc2F)cc1	inactive	–
CCCN(CCC)C(=O)SCC	inactive	–
CCCCOC(=O)[C@@H](C)Oc1ccc(Oc2ccc(C(F)(F)F)cn2)cc1	inactive	–
CC(C)(C)[C@@H](O)[C@@H](Cc1ccc(Cl)cc1)n1cncn1	inactive	–
COC(=O)c1ccccc1S(=O)(=O)NC(=O)Nc1nc(OC(F)F)cc(OC(F)F)n1	inactive	–
CCOC(=O)COc1cc(-n2ncc(C(F)(F)F)c(C)c2=O)c(F)cc1Cl	inactive	–
CC(C)(c1ccc(O)cc1)c1ccc(O)cc1	inactive	–
N#CSCSc1nc2ccccc2s1	–	36.1 µM (active)
